The source of these data is PubChem BioAssay (NCATS).

Experiment [1] concerns the target Calcium and integrin-binding protein 1 (Homo sapiens) (UniProt Q99828). The experiment can be described thus: Primary qHTS for Identification of Calcium Integrin Binding Protein 1 (CIB1) Competitor (AID 1508620).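 Further: GST tagged CIB1 binding a fluorescein labelled alphaIIb integrin peptide tracer; top concentration of the series differs between compounds.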 Summed up:
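Fluorescence polarization competition: GST-tagged CIB1 (1 uM final) preincubated with compound 15 min at room temperature, then FITC-labelled alphaIIb peptide (100 nM final) added. After 15 min at room temperature, polarization read at Ex 480/Em 540.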
(qHTS replaces the single test concentration by a dilution series.)

Experiment [2] is described as follows: Primary qHTS for inhibitors of nuclear receptor binding SET domain protein 2 (NSD2) in an isogenic RCH-ACV NSD2 p.E1099K mutant (9B) (AID 1645876). Further: nearly all actives have a fitted effect of over 70% in size. Further: potency means the concentration at half of the fitted maximal effect.

The structures appear in SMILES notation. Records with an inconclusive call do not appear. Values without a mark were called inactive. Active and inactive are the calls of the source. The call rests on the fitted dose curve; in most records, active means well fitted inhibition curve with a large enough effect; inconclusive means small, poorly fitted or top-dose-only effect; inactive means flat fitted curve, though single readings scatter. Where a SMILES comes first, the peptide text is derived from it. [ ]: non-standard residue; d: D form. ξ: configuration not given here. ξLac(3-iPr) = CC(C)CC(O)C(=O)O; NMeV = CN[CH](C(=O)O)C(C)C; βAla = NCCC(=O)O
On the % scale 0 is the no-effect control and ±100 the full control effect.

Chain of Calcium and integrin-binding protein 1 (Homo sapiens) (Q99828 whole entry, looked up): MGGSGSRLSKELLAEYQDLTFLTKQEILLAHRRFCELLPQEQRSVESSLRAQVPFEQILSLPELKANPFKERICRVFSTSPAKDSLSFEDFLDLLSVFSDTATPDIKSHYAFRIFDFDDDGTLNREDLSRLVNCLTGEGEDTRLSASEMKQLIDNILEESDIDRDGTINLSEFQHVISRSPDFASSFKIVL

`C[C@H](NC(c1cccc(C[P+](=O)O)c1)[C@H](C)O)c1ccc(Cl)c(Cl)c1` (some centres undefined): the Potency entry in experiment [1] and in experiment [2] was “inactive” in each case.
Turning to `COc1cc(/C=C/C(=O)O[C@H]2[C@H](O)[C@@H](CO)O[C@@]2(CO)O[C@H]2O[C@H](CO)[C@@H](O)[C@H](O)[C@H]2O)ccc1O`, the Potency entry in experiment [1] and in experiment [2] was “inactive” in each case.
For `CC1CCC2(OC1)OC1CC3C4CCC5C[C@@H](O[C@@H]6O[C@H](CO[C@@H]7OC[C@@H](O)[C@H](O)[C@H]7O)[C@H](O)[C@H](O)[C@H]6O)CC[C@]5(C)C4CC[C@]3(C)C1C2C` (some centres undefined), the Potency result in experiment [1] and in experiment [2] was “inactive” throughout.
For `CCCOC(c1cc2nccc(C(=O)O)c2[nH]1)c1ccccc1Cl` (centres undefined), the Potency entry in experiment [1] and in experiment [2] was “inactive” throughout.
For the compound `CC1C(OC(=O)c2ccccc2)C(O)C2C(C(=O)O)=COC(OC3OC(CO)C(O)C(O)C3O)C12` (centres undefined), the Potency result in experiment [1] and in experiment [2] was “inactive” throughout.
As for `CC(C)=CCC[C@](C)(O[C@@H]1O[C@H](CO)[C@@H](O)[C@H](O)[C@H]1O)[C@H]1CC[C@]2(C)[C@@H]1[C@H](O)CC1[C@@]3(C)CC[C@H](O)C(C)(C)C3[C@@H](O[C@@H]3O[C@H](CO)[C@@H](O)[C@H](O)[C@H]3O)C[C@]12C` (some centres undefined), the Potency result in experiment [1] and in experiment [2] was “inactive” throughout.
`CC(=O)C1=CCC2C3CCC4CC(O[C@@H]5O[C@H](CO)[C@@H](O[C@@H]6O[C@@H](C)[C@H](O)[C@@H](O)[C@H]6O)[C@H](O)[C@H]5O[C@@H]5O[C@H](CO)[C@@H](O)[C@H](O)[C@H]5O)CCC4(C)C3CCC12C` (some centres undefined): the Potency result in experiment [1] and in experiment [2] was “inactive” each time.
As to `CC12CCC3c4ccc(OC5OC(C(=O)O)C(O)C(O)C5O)cc4CCC3C1CCC2O` (centres undefined), the Potency result in experiment [1] and in experiment [2] was “inactive” in each case.
With `COc1cc(C(=O)OC[C@H]2O[C@@H](Oc3ccccc3/C=C/C(=O)O)[C@H](O)[C@@H](O)[C@@H]2O)cc(OC)c1OC`, the Potency result in experiment [1] and in experiment [2] was “inactive” throughout.
Consider `C/C(=C\CC[C@@H](C)[C@H]1CC(O)[C@@]2(C)C3CC[C@H]4C(C)(C)[C@@H](OC5OCC(O)C(O)C5OC5OC(CO)C(O)C(O)C5O)CC[C@@]45C[C@@]35CC(O)[C@]12C)C(=O)O` (some centres undefined), for which the Potency entry in experiment [1] and in experiment [2] was “inactive” in each case.
For `CC1=C(C(=O)O)/C(=C\CO[C@@H]2O[C@H](CO)[C@@H](O)[C@H](O)[C@H]2O)C(OC(=O)/C=C\c2ccc(O)cc2)C1` (some centres undefined), the Potency entry in experiment [1] and in experiment [2] was “inactive” each time.
For `NC(=O)[C@H](O[C@@H]1O[C@H](CO)[C@@H](O)[C@H](O)[C@H]1O)c1ccccc1`, the Potency result in experiment [1] and in experiment [2] was “inactive” each time.
For `OCC(CO[C@@H]1O[C@H](CO)[C@@H](O)[C@H](O)[C@H]1O)c1ccc2c(c1)OCO2` (some centres undefined), the Potency result in experiment [1] and in experiment [2] was “inactive” each time.
With `COc1ncc(Nc2ncc([C@@H](C)N3CCN(S(C)(=O)=O)CC3)cc2-c2nc(C)nc(N)n2)cc1F`, the Potency result in experiment [1] was “inactive”. Moreover, the Potency in experiment [2] is 5.2 nM (active).
Consider `O=C(O)C(O[C@@H]1O[C@H](CO[C@@H]2O[C@H](CO)[C@@H](O)[C@H](O)[C@H]2O)[C@@H](O)[C@H](O)[C@H]1O)c1ccccc1` (some centres undefined), for which the Potency entry in experiment [1] and in experiment [2] was “inactive” in each case.
Turning to `C[C@@H]1CCC2C(C)(C)[C@H](O)CC[C@]2(C)[C@@]12Cc1c(O)cc3c(c1O2)CNC3=O` (some centres undefined), the Potency entry in experiment [1] and in experiment [2] was “inactive” each time.
With `C=C[C@H]1C(O[C@@H]2O[C@H](CO)[C@@H](O)[C@H](O)[C@H]2O)OC=C2C(=O)N3CCc4c([nH]c5ccccc45)[C@H]3C[C@H]21` (some centres undefined), the Potency result in experiment [1] and in experiment [2] was “inactive” in each case.
`C[C@@H]1C(=O)O[C@H]2[C@H](O)C34[C@H]5C[C@@H](C(C)(C)C)C36[C@@H](OC(=O)[C@@H]6O)O[C@@]4(C(=O)O5)[C@@]12O` (some centres undefined): the Potency result in experiment [1] and in experiment [2] was “inactive” throughout.
Take `CC1=CC(=O)C2(OC3OC(C)C(O)C(OC(=O)/C=C/c4ccccc4)C3O)C=COC(OC3OC(CO)C(O)C(O)C3O)C12` (centres undefined): the Potency result in experiment [1] and in experiment [2] was “inactive” in each case.
In the case of `O=C1NC2CCc3nc4ccccc4c(=O)n3C2=Nc2ccccc21` (centres undefined), the Potency entry in experiment [1] and in experiment [2] was “inactive” each time.
Turning to `COC(=O)C1=CO[C@@H](O[C@@H]2O[C@H](CO)[C@@H](O)[C@H](O)[C@H]2O)[C@H]2[C@@H]1C=C[C@@]21C=C([C@H](C)O)C(=O)O1`, the Potency entry in experiment [1] and in experiment [2] was “inactive” throughout.
Consider `C=C1C(O)C(O)C2(CC3C(C)=CCC4C(C)(CO)CCCC34C)OC2C1O` (centres undefined), for which the Potency entry in experiment [1] and in experiment [2] was “inactive” each time.
Regarding `CC(O)(CC(=O)O)CC(=O)OCc1ccc(O[C@@H]2O[C@H](CO)[C@@H](O)[C@H](O)[C@H]2O)cc1` (some centres undefined), the Potency result in experiment [1] and in experiment [2] was “inactive” in each case.
Take `CC(=O)OC[C@H]1O[C@H](O[C@]2(CO)O[C@H](CO)[C@@H](OC(=O)/C=C/c3ccccc3)[C@@H]2O)[C@H](O)[C@@H](O)[C@@H]1O`: the Potency result in experiment [1] and in experiment [2] was “inactive” each time.
As for `CC(C)CC1OC(=O)C2CCCN2C(=O)CCNC(=O)C(Cc2ccccc2)NC(=O)C(C(C)C)N(C)C(=O)C(C(C)C)N(C)C1=O` (centres undefined) (cyclo([ξLac(3-iPr)][NMeV][NMeV]F[βAla]P); configuration not given here), the Potency result in experiment [1] and in experiment [2] was “inactive” throughout.
`CC(=O)O[C@@H]1[C@@H](CO)O[C@@](CO)(O[C@H]2O[C@H](COC(=O)/C=C/c3ccccc3)[C@@H](O)[C@H](O)[C@H]2O)[C@H]1O`: the Potency entry in experiment [1] and in experiment [2] was “inactive” throughout.
Turning to `C1CCC[C@H]2CCCN3CC[C@@H](CCCCCC[C@@H]4CCCN5CC[C@@H](CC1)O[C@@H]45)O[C@@H]23`, the activity change, negative = inhibition in experiment [1] is -0.14% [at 0.247 µM]. Moreover, in experiment [2], the activity change, negative = viability loss was -4.42% [at 0.177 µM].
